In the library only some 11% were active in any assay of this set; here they are far more common.
PNC inhibitor: blocks assembly of the perinucleolar compartment. AID 2417. PC3M PTB-GFP, PNC prevalence imaging, 16 h; active compounds read low. activity change (PNC), negative = inhibition, % at 10 µM. 3.1% of 140,000 active;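 active means readout at or below -70, meaning at least 70% loss of cells showing the perinucleolar compartment, a nuclear body marking cancer cells; inconclusive means readout between -30 and a set limit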;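 further: plate controls were DMSO wells for no effect and camptothecin positive control wells for full effect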
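PC3M cells stably expressing PTB-GFP, 750–1000 cells/well, treated 16 h at 37 °C with compound (23 nl of library stock), in duplicate. After paraformaldehyde fixation and Hoechst stain, imaged at 20x; PNC prevalence scored by image analysis.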
12-hLO inh: 12-hLO (ALOX12) enzyme inhibition; P18054; purified 12-hLO, xylenol orange hydroperoxide absorbance; Potency, µM (doses to about 57.1 µM), without a hit: at the top dose activity change, negative = inhibition, most hits filed as inhibitors; 0.12% of 150,000 active; AID 1452; active means well fitted curve in the direction sought with a large enough effect; inconclusive means small, poorly fitted or top-dose-only effect, or another doubt; inactive means no such curve, though single readings can be large; an effect the other way counts as inactive or inconclusive; further: potency means the concentration at half of the fitted maximal effect; nearly all actives have a fitted effect of over 55% in size
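Purified human 12hLO (150 nM final) was preincubated with compounds for 15 min at room temperature in 25 mM Hepes pH 7.0, 0.01% Triton X-100, then reacted with 40 uM arachidonic acid for 30 min. Hydroperoxide was detected with ferrous iron/xylenol orange.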
HPGD block: blocks human HPGD enzyme activity; 4.3% of 150,000 active; Potency, µM, inactives show at the top dose activity change, negative = inhibition, most hits filed as inhibitors; P15428; purified HPGD, NADH fluorescence kinetic, PGE2 substrate; further: potency means the concentration at half of the fitted maximal effect
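NADH formation kinetics: reaction with 30 uM PGE2 and 1 mM NAD+ (final), 20 nM enzyme, Tris-HCl pH 8 with Tween 20, after 15 min compound preincubation at room temperature. Fluorescence change, last versus first of five reads.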
IMPase Li inh: membrane-permeable IMPase blocker, potentiated with lithium; CHO-M1 cells, IP1 TR-FRET (IP-One), carbachol + lithium; Potency, µM (doses to about 59.4 µM), inactives show at the top dose activity, negative = IMPase inhibition, actives largely listed as inhibitors; 0.35% of 210,000 active; active means well fitted curve in the direction sought with a large enough effect; inconclusive means small, poorly fitted or top-dose-only effect, or another doubt; inactive means no such curve, though single readings can be large; an effect the other way counts as inactive or inconclusive;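 further: IP1 builds up when IMPase is blocked and the TR-FRET signal falls; potency means the concentration at half of the fitted maximal effect; plate controls were basal vehicle for no effect and high inhibitor control for full effect; nearly all actives have a fitted effect of over 50% in size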
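Test compounds were applied to CHO-M1 cells previously cultured for 16–30 h at 2000 per well. A small lithium amount accompanied them; after 30 min at 37C, IP1 was quantified by TR-FRET.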
IMPase inh: membrane-permeable compound that blocks inositol monophosphatase; P97697; CHO-M1 cells, IP1 accumulation, HTRF TR-FRET ratio; inhibition (IP1 accumulation), % at 46.1 µM; 120,000 tested, under 10 active; active means well fitted curve in the direction sought with a large enough effect in the signal ratio, not every such curve was filed as active; inconclusive means small, poorly fitted or top-dose-only effect, or a change in a side signal; inactive means no such curve, though single readings can be large or run the other way; the % refers to the signal ratio;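 further: cells stimulated with carbachol in lithium chloride buffer; plate controls were DMSO basal wells for no effect and reference inhibitor wells for full effect; higher means more IMPase inhibition seen as more IP1 and lower FRET ratio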
Target sequence (P97697 whole entry, looked up): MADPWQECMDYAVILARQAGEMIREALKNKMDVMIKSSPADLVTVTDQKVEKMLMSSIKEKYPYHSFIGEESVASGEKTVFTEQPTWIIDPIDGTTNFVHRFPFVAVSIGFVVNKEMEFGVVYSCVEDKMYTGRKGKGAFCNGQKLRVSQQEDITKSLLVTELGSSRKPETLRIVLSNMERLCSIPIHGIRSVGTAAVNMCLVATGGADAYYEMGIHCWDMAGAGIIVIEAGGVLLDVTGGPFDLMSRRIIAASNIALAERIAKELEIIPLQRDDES
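In this qHTS, compounds (final up to 46 uM) act on CHO-M1 cells that are then activated through the M1 receptor with carbachol, in pH 7.4 buffer containing 50 mM LiCl, for 30 min. IP1 accumulation is quantified by the IP-One immunoassay.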
ALDH1A1 block: blocks purified human ALDH1A1 activity | P00352 | Purified ALDH1A1, NADH fluorescence, propionaldehyde substrate | Potency, µM (doses to about 75.3 µM), inactives show at the highest dose activity, negative = inhibition, most hits filed as inhibitors | 7.3% of 220,000 active | AID 1030;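 further: potency means the concentration at half of the fitted maximal effect; plate controls were no enzyme wells and a reference inhibitor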
Target sequence (P00352 whole entry, looked up): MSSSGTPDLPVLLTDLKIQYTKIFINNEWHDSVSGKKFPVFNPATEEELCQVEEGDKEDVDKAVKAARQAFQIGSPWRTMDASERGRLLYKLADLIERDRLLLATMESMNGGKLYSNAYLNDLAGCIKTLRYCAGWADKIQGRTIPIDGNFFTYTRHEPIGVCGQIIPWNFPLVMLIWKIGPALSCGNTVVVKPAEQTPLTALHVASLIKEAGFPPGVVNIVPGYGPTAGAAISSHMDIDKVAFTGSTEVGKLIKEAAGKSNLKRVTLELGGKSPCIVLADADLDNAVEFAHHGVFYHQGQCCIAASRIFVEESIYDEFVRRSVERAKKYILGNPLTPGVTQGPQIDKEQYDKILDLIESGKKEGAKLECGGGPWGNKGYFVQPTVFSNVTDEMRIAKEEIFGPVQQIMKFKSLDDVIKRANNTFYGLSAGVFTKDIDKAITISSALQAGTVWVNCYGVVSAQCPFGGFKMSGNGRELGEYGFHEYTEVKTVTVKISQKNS
The depositor's hits bear a star; ? = inconclusive; · = no result shown; [ ] = another dose, or the depositor's remark. Unless noted, the call rests on the fitted dose curve; in most records, active means well fitted inhibition curve with a large enough effect (not every such curve was filed as active); inconclusive means small, poorly fitted or top-dose-only effect, or another doubt; inactive means no such curve, though single readings can be large or run the other way. Unless noted, on the % scale 0 is the no-effect control and ±100 the full control effect.

SMILES | PNC inhibitor | 12-hLO inh | HPGD block | IMPase Li inh | IMPase inh | ALDH1A1 block
CC1(C)CC(=O)C(C(c2ccco2)C2C(=O)CC(C)(C)CC2=O)C(=O)C1 | -19 | -6% | 7.9µM* | -4% | 19 | ?
CCOc1cc(/C=N/n2cnnc2)ccc1OS(=O)(=O)c1ccccc1 | · | · | · | 9% | · | 13µM*
O=C(COC(=O)C1CC2C=CC1C2)NCCc1ccccc1 (stereo not given) | · | · | · | -2% | · | ?
CNC(=O)[C@@]1(C)C=C[C@@H](Cc2ccccc2)N1C(C)=O | · | 2% | -14% | -10% | · | -6%
COCCn1c(SCC(=O)N2CCCc3ccccc32)nc2c(c1=O)SC(C)C2 (stereo not given) | -108* | 8% | -19% | 38%[38.3 µM] | 5 | 20µM*
Cn1c(-c2ccc(S(=O)(=O)N3CCCC3)cc2)csc1=Nc1ccc(Cl)c(Cl)c1 | · | · | · | · | -7 | ·
CCc1ccc(CN2CCC(CO)(CC3CCCCO3)CC2)o1 (stereo not given) | · | · | · | 8% | · | 8.9µM*
CC(C)N(Cc1nccn1C)C(=O)CC1C(=O)NCCN1Cc1ccccc1C(F)(F)F (stereo not given) | · | · | · | 20% | · | 40µM*
Cc1cccc(-c2n[nH]c(=S)n2/N=C/c2ccc(C)o2)c1 | 38 | 1% | 16µM* | 10% | · | ?
CC1CC(C)CN(C(=O)COC(=O)CCc2nc3ccccc3c(=O)[nH]2)C1 (stereo not given) | -4 | 2% | -9% | -8% | · | 3.5µM*
Cc1cc(C)c(-c2csc(NC(=O)c3n[nH]c(=O)c4ccccc34)n2)c(C)c1 | -89* | -2% | -6% | 9% | -4 | 10%
O=C(O)/C=C\C(=O)Nc1ccccn1 | · | -3%[11.4 µM] | -20% | 2% | · | 14%[13.5 µM]
CCCCC1(CCCC)NC(=S)N(Nc2ccc(C)cc2)C1=O | -90* | -8% | -10% | -6%[38.3 µM] | 7 | -3%
CC(=O)C1=C(C)NC(SCC(=O)c2ccc(-c3ccccc3)cc2)=C(C#N)C1c1cccnc1 (stereo not given) | 84 | -6% | -5% | 4%[38.3 µM] | -8 | -1%
Cc1nn(-c2ccccc2)c2sc(C(=O)Nc3cccc(Cl)c3)cc12 | · | · | · | · | 3 | ·
COC(=O)c1sc2ccccc2c1-n1cccc1C(=O)C(=O)Nc1ccc(Cl)cc1 | 52 | -4% | -7% | -4%[38.3 µM] | 1 | -13%
CCOC(=O)c1cc([N+](=O)[O-])c([N+](=O)[O-])cc1NC(C)=O | -26 | -3% | 22µM* | 26% | · | 8.9µM*
O=C(Cn1[nH]c(=O)c2ccccc2c1=O)NC1CCCCCC1 | -86* | -4% | -2% | 18%[38.3 µM] | 8 | -5%
Cc1nonc1C1CCCN1Cc1cn[nH]c1-c1ccc(-c2ccccc2)cc1 (stereo not given) | · | · | · | 10% | · | 7.1µM*
N#CCCN(C1CCCCC1)S(=O)(=O)CCOc1ccccc1 | ? | 3% | -4% | 1%[38.3 µM] | -3 | 8.9µM*
CCC(=O)N1CCc2cc(Br)cc(S(=O)(=O)N3CCCCCC3)c21 | -100* | -1% | -7% | 6% | 2 | -11%
O=C(O)CSc1ccc([N+](=O)[O-])cc1[N+](=O)[O-] | · | -1%[11.4 µM] | -6% | 14% | · | 0%[13.5 µM]
C[N+]1(CCC(=O)c2ccccc2)CCCCC1 | 20 | 0% | 32µM* | -1% | · | 1.3µM*
CS(=O)(=O)N1CCC2(CC1)CN(C(=O)Nc1cccc(C#N)c1)C2 | · | 4% | ? | -10% | · | -1%
Cc1cccc(Cn2c(Sc3nc(C)cs3)nc3c2c(=O)[nH]c(=O)n3C)c1 | 24 | -5% | -3% | -1%[38.3 µM] | 1 | -9%
SMILES | PNC inhibitor | 12-hLO inh | HPGD block | IMPase Li inh | IMPase inh | ALDH1A1 block
N#CC1=C2SCN(c3ccccc3)CN2C(=O)CC1c1cccs1 (stereo not given) | -3 | ? | 7.1µM* | 28µM* | -14 | 3.2µM*
CCC(=O)c1ccc(N2CCCCCC2)c(F)c1 | 24 | -1% | 16µM* | 36%[38.3 µM] | -3 | ?
S=c1[nH]nc(-c2cccnc2)n1-c1ccccc1 | -88* | 1% | -27% | -4% | 6 | 7.9µM*
COCCCn1c(SCc2nnc(-c3ccccc3)o2)nc2sc3c(c2c1=O)CCC3 | ? | -3% | 14µM* | 9%[38.3 µM] | 4 | ?
COc1ccc(N2CC(O)=C(c3nc(C)cs3)C2=N)cc1 | 3 | -1% | -12% | -3%[38.3 µM] | 11 | 20µM*
O=C(CCn1c(=S)[nH]c2ccccc2c1=O)NCC1CCCO1 (stereo not given) | 36 | 7% | 28µM* | -16%[38.3 µM] | 4 | ?
Cc1oc(C)c2c(=O)ccc3c(c12)OC(N)=C(C#N)C3c1ccccc1 (stereo not given) | 26 | -4% | -11% | 5%[38.3 µM] | 8[1.84 µM] | ?
Cc1cn2c(nc1=O)OC1C(O)C(COC(=O)c3ccccc3)OC12 (stereo not given) | -22 | -2% | -1% | 32%[38.3 µM] | -4 | 3.2µM*
Cc1c(C)c2c(c(C)c1O)CC[C@@](C)(C(=O)O)O2 | · | -6%[25.6 µM] | -3% | 11% | 6[20.6 µM] | 14%[20.9 µM]
C=C[C@]1(C)C[C@H](OC(=O)CO)[C@]2(C)C3C(=O)CC[C@]3(CC[C@H]2C)[C@H](C)[C@H]1O (stereo not given in full) | · | 0%[11.4 µM] | -5% | -13% | · | -3%[13.5 µM]
O=C(c1csnn1)N1CCC2(CCN(Cc3cc(C(F)(F)F)cc(C(F)(F)F)c3)CC2)CC1 | · | 4% | -15% | 13% | · | -2%
CC1CCN(c2c(NCC3CCC(C(=O)NCc4ccccc4Cl)CC3)c(=O)c2=O)CC1 (stereo not given) | 30 | -1% | 16µM* | 6% | · | 1%
COc1c(C)cccc1C(=O)Nc1ccc(N2CCOCC2)c(Cl)c1 | ? | 1% | -27% | 0%[38.3 µM] | 5 | -12%
COc1ccccc1C(=O)Nc1ccc(-c2nc3cc(C)cc(C)c3o2)cc1 | · | · | · | · | -8 | ·
CCCCn1c(C(C)NC(=O)CC)nc2ccccc21 (stereo not given) | ? | -1% | -6% | 5%[38.3 µM] | 2 | -4%
COc1cccc(-c2nn(-c3ccccc3)cc2CN(C)C(C)c2ccncn2)c1 (stereo not given) | · | · | · | 9% | · | -5%
Cc1cc(/C=C2\NC(=S)N(C)C2=O)ccc1N1CCCC1 | · | · | · | 24% | · | ?
CCOc1ccc(NC(=O)Nc2ccc3nsnc3c2)cc1 | · | · | · | 1% | · | 2%
CC1CCc2c(sc(NC(=O)c3ccc(Cn4cc([N+](=O)[O-])cn4)o3)c2C#N)C1 (stereo not given) | -6 | -28% | -22% | -4%[38.3 µM] | -2 | 25µM*
CC(C)c1ccc(C2CC(=O)N3CN(C)CSC3=C2C#N)cc1 (stereo not given) | -1 | -21% | 14µM* | 3%[38.3 µM] | -7 | 3.5µM*
Cn1c(COc2ccc(Cl)cc2)nnc1SCc1ncc(-c2ccccc2)o1 | ? | -16% | -5% | 28%[38.3 µM] | 5 | 20µM*
C/C(=N\NC(=O)c1cccc(N/N=C(\C)c2cc(O)ccc2O)c1)c1cc(O)ccc1O | · | · | · | 13% | · | 7.9µM*
CC(=O)OC[C@@H]1O[C@@H](O/N=C2/C[C@@H](O)[C@@H](O)[C@@H]3[C@@H]4C(=O)N([C@@H](C)c5ccccc5)C(=O)[C@H]4CC[C@H]23)[C@H](OC(C)=O)[C@H](OC(C)=O)[C@@H]1OC(C)=O | · | · | · | · | · | 6%[13.5 µM]

Assay outcomes as filed in PubChem BioAssay.
